# Values joined by “and” are separate entries in the source; they are usually repeats but may differ in a detail not shown here. Identical values can stand only once. Active and inactive are the calls of the source.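 The calls were made as follows, unless noted: active = inhibition at or above 50% relative to wild type and mutant plate controls; inactive = inhibition below 50%.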
# Assays:
# [1] = inhibitors of TNFa-induced NFkB p65 translocation, primary screen, imaging, HUVEC, MLSMR starter and 10KST1 sets (AID 438;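 active = inhibition above 20% together with a positive visual image hit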;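 also: compound added about 3h40 before a 20 min TNFalpha stimulation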;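 as to inhibition: signal is the nuclear over cytoplasmic p65 intensity ratio per well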); details: HUVEC TNFa-induced p65 nuclear translocation; cell count: measured here: nuclei count (cytotoxicity indicator), at 2.08 µM; inhibition: at 2 µM, stronger effect = higher value, 0% TNFa-plus-vehicle, 100% no-TNFa wells
# [2] = inhibitors of E-selectin induction by TNFa, primary screen, imaging, HUVEC, immunofluorescence, MLSMR starter and 10KST1 sets (AID 487;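 active = visually confirmed hit in the image check and inhibition above 20%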;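 as to inhibition: signal is fraction of cell area covered by stained E-selectin grains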;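 as to nuclei count: 100% = median nuclei count of all wells on the same plate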); details: HUVEC TNFalpha-induced E-selectin immunofluorescence imaging, at 2 µM; inhibition: stronger effect = higher value; nuclei count: measured here: cell number, toxicity
# [3] = DUSP6 inhibitors restoring Erk phosphorylation by chemical complementation, primary imaging in DUSP6-transfected HeLa (AID 609;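 active = compounds giving at least 50% inhibition in the cell-based MKP-3 phosphatase rescue imaging test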;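 as to inhibition: phospho-Erk level distribution per well compared with pooled transfected vehicle control wells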); details: HeLa MKP-3 transfected, phospho-Erk imaging KS statistic, at 10 µM, cells stimulated with TPA for 15 min
# [4] = target: Dual specificity protein phosphatase 6 (Homo sapiens) (UniProt Q16828); assay: as above; details: HeLa MKP-3 transfected, phospho-Erk imaging KS statistic; at 10 µM; stronger effect = higher value; cells stimulated with TPA for 15 min
# Dual specificity protein phosphatase 6 (Homo sapiens), sequence (Q16828 whole entry, looked up): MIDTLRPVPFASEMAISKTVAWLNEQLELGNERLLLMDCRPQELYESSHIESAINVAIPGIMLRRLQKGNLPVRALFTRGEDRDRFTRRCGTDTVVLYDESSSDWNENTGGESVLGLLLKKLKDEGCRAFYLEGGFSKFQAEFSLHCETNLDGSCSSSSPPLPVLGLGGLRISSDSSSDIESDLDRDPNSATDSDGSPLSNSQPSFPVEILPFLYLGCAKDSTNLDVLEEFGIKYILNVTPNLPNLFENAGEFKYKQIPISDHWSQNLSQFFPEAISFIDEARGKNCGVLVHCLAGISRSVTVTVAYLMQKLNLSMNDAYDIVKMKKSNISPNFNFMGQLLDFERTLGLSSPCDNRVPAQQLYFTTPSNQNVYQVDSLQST
# [5] = target: Voltage-gated potassium channel subunit beta-2 (Rattus norvegicus) (UniProt P62483); assay: KvBeta enzyme negative modulators, primary screen, biochemical, NADPH fluorescence (AID 622;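 active = fluorescence slope higher than the sample average by over 3 SD, cut at about -0.22 in these data, passing the limit was not always enough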;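 also: slope of raw intensity against log time taken from 70 to 1610 s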); details: recombinant KvBeta, 4-cyanobenzaldehyde reduction, at 10 µM, stronger effect = higher value
# Voltage-gated potassium channel subunit beta-2 (Rattus norvegicus), sequence (P62483 whole entry, looked up): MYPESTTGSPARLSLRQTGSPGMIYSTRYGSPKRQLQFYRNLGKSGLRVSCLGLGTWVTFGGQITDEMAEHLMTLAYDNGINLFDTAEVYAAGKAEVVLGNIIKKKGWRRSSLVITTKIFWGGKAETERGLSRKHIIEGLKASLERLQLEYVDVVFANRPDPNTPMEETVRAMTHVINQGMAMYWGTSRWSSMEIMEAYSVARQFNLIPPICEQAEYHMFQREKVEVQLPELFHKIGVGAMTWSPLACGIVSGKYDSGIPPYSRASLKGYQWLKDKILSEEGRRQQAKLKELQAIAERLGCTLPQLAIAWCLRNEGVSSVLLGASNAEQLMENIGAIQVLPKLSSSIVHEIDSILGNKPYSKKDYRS
# [6] = target: Voltage-gated potassium channel subunit beta-2 (Rattus norvegicus) (UniProt P62483); assay: KvBeta positive modulators, primary screen, biochemical, NADPH fluorescence (AID 623;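 active = NADPH fluorescence slope more negative than the mean of all samples by about 3 SD, 99.7% confidence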;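 also: fluorescence intensity change per second fitted from 20 to 320 s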); details: Recombinant KvBeta, NADPH fluorescence decrease slope, 10 min; at 10 µM; stronger effect = lower value
# [7] = target: Alpha-2C adrenergic receptor (Homo sapiens) (UniProt P18825); assay: modulators of alpha2C/GIRK thallium flux, primary screen, cell-based, HEK293 alpha2C/GIRK1/2 (AID 624;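 active = fluorescence slope after compound addition differing from the mean of all screened samples at 99.7% confidence, in either direction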;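 also: slope of fluorescence ratio to pre-addition baseline per second over 15 to 24 s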); details: thallium flux BTC fluorescence, at 10 µM, actives lie on both sides
# Alpha-2C adrenergic receptor (Homo sapiens), sequence (P18825 whole entry, looked up): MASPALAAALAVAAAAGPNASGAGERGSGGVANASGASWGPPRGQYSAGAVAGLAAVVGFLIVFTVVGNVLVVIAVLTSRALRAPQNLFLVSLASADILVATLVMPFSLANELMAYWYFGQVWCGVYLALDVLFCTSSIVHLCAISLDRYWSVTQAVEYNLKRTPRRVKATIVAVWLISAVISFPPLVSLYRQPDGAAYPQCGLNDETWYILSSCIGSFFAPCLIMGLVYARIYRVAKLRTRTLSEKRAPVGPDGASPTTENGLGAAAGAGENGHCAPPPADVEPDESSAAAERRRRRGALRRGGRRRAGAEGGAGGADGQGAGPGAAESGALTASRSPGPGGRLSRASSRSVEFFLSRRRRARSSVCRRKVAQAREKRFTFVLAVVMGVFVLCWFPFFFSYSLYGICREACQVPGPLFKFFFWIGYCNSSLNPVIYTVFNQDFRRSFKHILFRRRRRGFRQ
# [8] = inhibitors of Chlamydomonas gravitaxis, primary screen, whole organism, Chlamydomonas reinhardtii, WT vs cilia-less mutant, absorbance, 96-well (AID 463189); details: OD600 absorbance, 2 days, at 10 µM, stronger effect = higher value;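 also: 0% = wild type cc124 cells in DMSO and 100% = ciliumless bld1 mutant cells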
# [9] = inhibitors of larval lipid processing in zebrafish, primary screen, whole organism, PED6 fluorescence, gall bladder and intestine (AID 686;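 active = a full or partial loss of lipid-probe fluorescence in the fish gall bladder, intestine or both, judged by eye; inactive = no fluorescence loss, or compound toxic to the fish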;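 also: larvae 5 to 7 days old with five fish per well; signal comes from phospholipase A2 cleavage of quenched PED6 carried via bile; overnight exposure to compound and PED6 before scoring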); details: Zebrafish larvae PED6 lipid processing, fluorescence scoring; screened at 20 µM (by protocol)
# [10] = inhibitors of Sendai virus-induced IRF3 signaling, primary screen, TLR/RLR signaling modifier project, cell-based, Sendai virus stimulus, luciferase, 10K MLSCN set (AID 602276;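 active = inhibition at or above 50% at 10 µM; inactive = inhibition below 50%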;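 also: firefly luciferase from ISG56 promoter only with Renilla not read in this screen; 0% = Sendai virus plus DMSO and 100% = medium plus DMSO without virus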); details: HEK293 RL24 IRF3 luciferase reporter, at 10 µM, stronger effect = higher value
# [11] = inhibitors of poly I:C-induced TLR3 signaling, primary screen, cell-based, poly I:C stimulus, luciferase, 10K MLSCN set (AID 602277;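 active = inhibition of the reporter signal at or above 50%; inactive = inhibition below 50%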); details: HEK293-TLR3 RL24 IRF3 luciferase reporter, at 10 µM, stronger effect = higher value
# [12] = measured here: cell density z-score
# [13] = measured here: nuclear c-Myc green intensity z-score
# [14] = measured here: nuclear pErk red intensity z-score, stronger effect = higher value
smiles,measurement,setting,value
COc1cccc(-c2nc(NCCN3CCOCC3)c3ccccc3n2)c1O,cell count,[1],355
same,inhibition,[1],-7.9% (inactive)
same,inhibition,[2],21.8% (inactive)
same,nuclei count,[2],164%
same,z-score,[3]; [12],-0.211
same,z-score,[3]; [13],-0.437
same,z-score,[3]; [14],-0.66
same,inhibition,[4],21% (inactive)
same,fluorescence slope,[5],-0.395 (inactive)
same,NADPH fluorescence slope,[6],-0.00024 (inactive)
same,slope,[7],0.00346 (inactive)
same,inhibition,[8],95% (active)
COc1cc2nc(N3CCN(C(=O)c4ccco4)CC3)nc(N)c2cc1OC,cell count,[1],679
same,inhibition,[1],3% (inactive)
same,inhibition,[2],-130% (inactive)
same,nuclei count,[2],128%
same,z-score,[3]; [12],1.25
same,z-score,[3]; [13],-0.94
same,z-score,[3]; [14],-1.9
same,inhibition,[4],9.37% (inactive)
same,fluorescence slope,[5],-0.4 (inactive)
same,NADPH fluorescence slope,[6],-1.8e-05 (inactive)
same,slope,[7],0.00375 (inactive)
same,outcome,[9],inactive
same,inhibition,[8],-2.52% (inactive)
same,inhibition,[10],-4.12% (inactive)
same,inhibition,[11],19.3% (inactive)
CCC1CCCCN1c1nc(-c2cccc(OC)c2O)nc2ccccc12 (stereo unspecified),cell count,[1],322
same,inhibition,[1],0.9% (inactive)
same,inhibition,[2],-128% (inactive)
same,nuclei count,[2],154%
same,z-score,[3]; [12],-0.599
same,z-score,[3]; [13],0.187
same,z-score,[3]; [14],0.757
same,inhibition,[4],-8.76% (inactive)
same,fluorescence slope,[5],-0.454 (inactive)
same,NADPH fluorescence slope,[6],-0.000132 (inactive)
same,slope,[7],0.00525 (inactive)
same,inhibition,[8],3.59% (inactive)
COC(=O)C1=C(C)N=C2SC(C)C(=O)N2C1/C=C/c1ccccc1OC (stereo unspecified),cell count,[1],366
same,inhibition,[1],3.2% (inactive)
same,inhibition,[2],-74.7% (inactive)
same,nuclei count,[2],143%
same,z-score,[3]; [12],-1.74
same,z-score,[3]; [13],0.498
same,z-score,[3]; [14],0.497
same,inhibition,[4],-1.75% (inactive)
same,fluorescence slope,[5],-0.423 (inactive)
same,NADPH fluorescence slope,[6],-0.00012 (inactive)
same,slope,[7],0.00673 (inactive)
same,inhibition,[8],-14.7% (inactive)
CC1(C)CC(=O)C2=C(C1)Oc1nc3ccccc3cc1C2C(C#N)C#N (stereo unspecified),cell count,[1],373
same,inhibition,[1],-3.7% (inactive)
same,inhibition,[2],-108% (inactive)
same,nuclei count,[2],134%
same,z-score,[3]; [12],-0.147
same,z-score,[3]; [13],-0.642
same,z-score,[3]; [14],-1.04
same,inhibition,[4],-12.3% (inactive)
same,fluorescence slope,[5],-0.414 (inactive)
same,NADPH fluorescence slope,[6],-0.000128 (inactive)
same,slope,[7],0.00783 (inactive)
same,inhibition,[8],26.7% (inactive)
CC(C)Cc1ccc(C(C)C(=O)O)cc1 (stereo unspecified),cell count,[1],604
same,inhibition,[1],-0.8% (inactive)
same,inhibition,[2],-67.2% (inactive)
same,nuclei count,[2],132%
same,z-score,[3]; [12],-0.577
same,z-score,[3]; [13],-0.145
same,z-score,[3]; [14],0.0811
same,inhibition,[4],-0.828% (inactive)
same,fluorescence slope,[5],-0.469 (inactive)
same,NADPH fluorescence slope,[6],-4.6e-05 (inactive)
same,slope,[7],0.00562 (inactive)
same,outcome,[9],inactive
same,inhibition,[8],1.82% (inactive) and -1.73% (inactive)
same,inhibition,[10],-8.48% (inactive)
same,inhibition,[11],-4.09% (inactive)
CC12CCC(C(=O)NCCCN3CCOCC3)(OC1=O)C2(C)C (stereo unspecified),cell count,[1],297
same,inhibition,[1],5.1% (inactive)
same,inhibition,[2],12.1% (inactive)
same,nuclei count,[2],126%
same,z-score,[3]; [12],0.486
same,z-score,[3]; [13],0.456
same,z-score,[3]; [14],1.46
same,inhibition,[4],8.76% (inactive)
same,fluorescence slope,[5],-0.425 (inactive)
same,NADPH fluorescence slope,[6],-0.000122 (inactive)
same,slope,[7],0.0052 (inactive)
same,inhibition,[8],-10.2% (inactive)
Cc1oncc1C(=O)Nc1ccc(C(F)(F)F)cc1,cell count,[1],554
same,inhibition,[1],-5.4% (inactive)
same,inhibition,[2],-80% (inactive)
same,nuclei count,[2],111%
same,z-score,[3]; [12],0.779
same,z-score,[3]; [13],0.543
same,z-score,[3]; [14],0.25
same,inhibition,[4],-10.4% (inactive)
same,fluorescence slope,[5],-0.489 (inactive)
same,NADPH fluorescence slope,[6],-4.6e-05 (inactive)
same,slope,[7],0.00635 (inactive)
same,outcome,[9],inactive
same,inhibition,[8],-2.73% (inactive) and -10% (inactive)
same,inhibition,[10],-116% (inactive)
same,inhibition,[11],-197% (inactive)
N#Cc1nc(-c2ccccc2Cl)oc1N1CCCCC1,cell count,[1],419
same,inhibition,[1],6.4% (inactive)
same,inhibition,[2],-134% (inactive)
same,nuclei count,[2],150%
same,z-score,[3]; [12],1.98
same,z-score,[3]; [13],-2.24
same,z-score,[3]; [14],-0.968
same,inhibition,[4],20.2% (inactive)
same,fluorescence slope,[5],-0.535 (inactive)
same,NADPH fluorescence slope,[6],-6.6e-05 (inactive)
same,slope,[7],0.00507 (inactive)
same,inhibition,[8],35.9% (inactive)
N#C/C(=N\O)c1nc(-c2ccccc2)cs1,cell count,[1],302
same,inhibition,[1],-1.9% (inactive)
same,inhibition,[2],-12.9% (inactive)
same,nuclei count,[2],149%
same,z-score,[3]; [12],0.00555
same,z-score,[3]; [13],1.35
same,z-score,[3]; [14],-0.606
same,inhibition,[4],1.75% (inactive)
same,fluorescence slope,[5],-0.418 (inactive)
same,NADPH fluorescence slope,[6],-0.000175 (inactive)
same,slope,[7],0.00629 (inactive)
same,inhibition,[8],2.16% (inactive)
CCn1nc(C(=O)O)c(=O)c2cc3c(cc21)OCO3,cell count,[1],692
same,inhibition,[1],-0.9% (inactive)
same,inhibition,[2],-72.8% (inactive)
same,nuclei count,[2],125%
same,z-score,[3]; [12],0.431
same,z-score,[3]; [13],0.329
same,z-score,[3]; [14],-0.702
same,inhibition,[4],1.48% (inactive)
same,fluorescence slope,[5],-0.476 (inactive)
same,NADPH fluorescence slope,[6],-5.5e-05 (inactive)
same,slope,[7],0.00573 (inactive)
same,outcome,[9],inactive
same,inhibition,[8],-5.01% (inactive) and 17.9% (inactive)
same,inhibition,[10],8.87% (inactive)
same,inhibition,[11],30.3% (inactive)
CCN(CC)CCn1c(O)c(N=O)c2ccccc21,cell count,[1],314
same,inhibition,[1],-11.6% (inactive)
same,inhibition,[2],-9% (inactive)
same,nuclei count,[2],111%
same,z-score,[3]; [12],-0.589
same,z-score,[3]; [13],-0.252
same,z-score,[3]; [14],0.221
same,inhibition,[4],21% (inactive)
same,fluorescence slope,[5],-0.482 (inactive)
same,NADPH fluorescence slope,[6],-3.1e-05 (inactive)
same,slope,[7],0.00988 (inactive)
same,inhibition,[8],0.498% (inactive)

# Reference: PubChem BioAssay
